Median seed-adjusted z-score data for 109 sequences are collected here from PubChem BioAssay AID1347426 (Functional Genomics Laboratory (NCATS/FGL), 2020).

The whole screen tested about 31,000 sequences, of which about 1,400 (4.5%) were called active.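 The calls were made as follows: active = median seed-adjusted z-score above 1 or below -1; inactive = the rest.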 The entries come from a sample that favours actives as a whole.

This assay is described as follows: Novel Modifiers of Survival Motor Neuron (SMN) Protein: Gene Identification via Genome-wide siRNA Screen.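 Also: luminescence tracks full-length SMN protein made from the SMN2 reporter.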 The conditions noted are these: HEK293T SMN2-luciferase reporter, siRNA knockdown, 72 h; actives lie on both sides. The method, boiled down:
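HEK293T cells stably expressing an SMN2 splicing/cDNA-luciferase reporter were reverse-transfected with a druggable-genome siRNA library and read by luminescence at 72 hours; hits defined by MAD score above 1.0 or below -1.0.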
As for GAAAUGACCUUAUUAGUCATT against RYK, the median seed-adjusted z-score is -0.446 (inactive).

For the sequence GCAUUAGUCUGACAGUACATT against MRGPRX3, the median seed-adjusted z-score was -0.175 (inactive).

On to GCAUUGAGAUGUUCCACAATT against TUFM, for which the median seed-adjusted z-score was 1.07 (active).

Regarding GCAAAUCUAUUUUCGGAAATT against AGTPBP1, the median seed-adjusted z-score was -0.201 (inactive).

Take GCAAAAAGAGCGAUCAGAATT against CNDP1: the median seed-adjusted z-score was 0.203 (inactive).

Regarding GGAUCAAUGUGACGGAGAATT against EMILIN2, the median seed-adjusted z-score was 0.726 (inactive).

In the case of AGUAUACGCUGCCCUCAUATT against RNASE3, the median seed-adjusted z-score was 0.588 (inactive).

In the case of GGUCCGAUGUUACGUCUAATT against TIGD4, the median seed-adjusted z-score is -0.553 (inactive).

Turning to GCAGAAUACAAGAGCUUGATT against EID2, the median seed-adjusted z-score is -1.04 (active).

Turning to CCUCAUCCCUGUUACAACATT against JAG1, the median seed-adjusted z-score is -0.32 (inactive).

For GGGAAUAGCUUAUCUUGUUTT against RFC4, the median seed-adjusted z-score is -0.386 (inactive).

For GCAAUUACAUUGUACGCUUTT against ETFDH, the median seed-adjusted z-score is 0.154 (inactive).

Turning to GGCAAACGAGUGUGCUUCATT against FAM47B, the median seed-adjusted z-score was -0.0631 (inactive).

As to GCAUUGUCGUUGCAAUCGATT against CLCA1, the median seed-adjusted z-score was 0.015 (inactive).

Regarding GCCUUCUACACUUACAUGATT against EVX1, the median seed-adjusted z-score is 1 (active).

Consider GGGAGAUCCUAGAACAAGATT against TAOK1, for which the median seed-adjusted z-score is -0.0533 (inactive).

In the case of AGACGGUGACUUACAAAAATT against ARF6, the median seed-adjusted z-score is -0.805 (inactive).

For the sequence GAGCACGACUGAAAAUGUATT against PTS, the median seed-adjusted z-score is -0.103 (inactive).

With GGUUUGUGGUGGAAGAUUATT against PLCD3, the median seed-adjusted z-score is 0.228 (inactive).

As for GGAUUAAAGUGUGAAGACUTT against PRKCD, the median seed-adjusted z-score is -0.236 (inactive).

In the case of UGGAGAGACUUAUCCAAGATT against CKMT1B, the median seed-adjusted z-score is -0.929 (inactive).

Consider ACAGAUCCAUUUUUAGGGATT against PKIG, for which the median seed-adjusted z-score was 0.0916 (inactive).

Consider GAUUAUAAGUAUCUACGUUTT against GTPBP4, for which the median seed-adjusted z-score is 1.01 (active).

With CCUUCGACCUCAAGAGACATT against OVOL1, the median seed-adjusted z-score was -0.0414 (inactive).

In the case of CCAUUGAAGAGGCUAUGAATT against SPAG7, the median seed-adjusted z-score is 0.263 (inactive).

Take GCAGCAUACAGGAAUACCATT against ATRNL1: the median seed-adjusted z-score was -0.142 (inactive).

Consider GGAGUUACGAUAGCCGGAATT against DIAPH1, for which the median seed-adjusted z-score was 0.145 (inactive).

For GGUCAGAACAUUCACCGAATT against CFTR, the median seed-adjusted z-score was -1.23 (active).

Regarding CAACAUAUCUGCACAGGUATT against FLVCR2, the median seed-adjusted z-score is -0.336 (inactive).

Take CGGCUUUUAUGGACGAGUUTT against STX3: the median seed-adjusted z-score is 0.686 (inactive).

In the case of GCAUUUGUAGGGUUACGGATT against GABRG1, the median seed-adjusted z-score was 0.312 (inactive).

As to CAACCUACAUGUUUGCUGATT against SCARF1, the median seed-adjusted z-score was -0.324 (inactive).

On to GGAGUCUACUUUACCGGUATT against BPIL2, for which the median seed-adjusted z-score is -0.63 (inactive).

For GCACUGUCUACAUCCCUGATT against RHCG, the median seed-adjusted z-score was 0.375 (inactive).

As for CUGUUCCAGUUGUGGCUCUTT against KRTAP5-1, the median seed-adjusted z-score is 0 (inactive).

Turning to CGAGUACUGUCUCAAGGUATT against TTC9B, the median seed-adjusted z-score was -0.272 (inactive).

As to CGGACAUUCGUGCAAAGAATT against PRPF6, the median seed-adjusted z-score is -1.06 (active).

For the sequence GCAAGUAUUUUGACAAGGUTT against KIF7, the median seed-adjusted z-score is 0.0274 (inactive).

In the case of GCUGUGAACUGACUCUGCATT against UROD, the median seed-adjusted z-score is 1.11 (active).

As to UCACUGAUGUACUACCUAUTT against RPUSD4, the median seed-adjusted z-score is -0.0264 (inactive).

As for GCAUCGCUGUUACCCAUCUTT against CCRN4L, the median seed-adjusted z-score was -0.572 (inactive).

Turning to GAGCGGACAUGAUAAGCAUTT against CD302, the median seed-adjusted z-score is 0.0818 (inactive).

As for CACCCAACACCAAACUGUATT against HSPB6, the median seed-adjusted z-score is 0.394 (inactive).

As to GGAGGUCUCAAGUUCAACATT against LENG8, the median seed-adjusted z-score is -0.00539 (inactive).

For AGUCAAGAACAAUACCCAATT against SNRPD2, the median seed-adjusted z-score is -0.849 (inactive).

With AGAUCUAUGAGAUUGAACATT against PRKAG3, the median seed-adjusted z-score was -1.03 (active).

In the case of GGAUAACUUCUCCUUGUCATT against PRM3, the median seed-adjusted z-score is 0.249 (inactive).

Turning to CGAACUCCGCUUUUUCUUATT against FZD7, the median seed-adjusted z-score was -0.159 (inactive).

With GGAAUGUGGUAACAGGAGATT against GMPR2, the median seed-adjusted z-score is 0.232 (inactive).

In the case of GAUUAUACAUAUUUCGCAATT against BRCA2, the median seed-adjusted z-score is 0 (inactive).

For CCACUAGCACAUUCCGCAATT against RBP2, the median seed-adjusted z-score was 0.0132 (inactive).

On to CAGUGGAAAUAAUUACGUUTT against MDH1B, for which the median seed-adjusted z-score was -1.13 (active).

For the sequence CGCAGUAUGUGGACUAUGATT against NID2, the median seed-adjusted z-score is 0.283 (inactive).

GCAACACCAUCGUCUGUGATT against P2RY13: the median seed-adjusted z-score is -0.0427 (inactive).

As to GAAAAUGUGGGAUCAAGAATT against COQ7, the median seed-adjusted z-score is 0.159 (inactive).

In the case of GGUAGACUGUCAUCGUGAATT against RAD50, the median seed-adjusted z-score is 0.266 (inactive).

Turning to GAAGGAGACUAAUGAGCAATT against FGD4, the median seed-adjusted z-score is -0.0017 (inactive).

For the sequence GCAUCAAUGUACCUCCACATT against ETV4, the median seed-adjusted z-score is -0.186 (inactive).

In the case of GCUGUGCCUUAUAACCGAATT against LRRK2, the median seed-adjusted z-score was -0.671 (inactive).

As to GCAAGAUCUUAUCCACAGATT against CIP29, the median seed-adjusted z-score is -1.18 (active).

GAAGAUCAUUAGAUUUCUATT against SULT1B1: the median seed-adjusted z-score was -0.115 (inactive).

With CCCAAUCCCUAUUUGAGAATT against ADRA1D, the median seed-adjusted z-score was -0.18 (inactive).

Take GGAUGGGUCUCGCAAAAUATT against ZFYVE1: the median seed-adjusted z-score was -0.546 (inactive).

On to GGUUAGACAUCAGUCCUUUTT against DHX15, for which the median seed-adjusted z-score was 1.36 (active).

CCUCAUCAACUCUGACAUATT against LMO2: the median seed-adjusted z-score is 0 (inactive).

For CUCUCAGACAAGCUACUGATT against CCL27, the median seed-adjusted z-score was 0 (inactive).

Consider AGAUGUCCAGACCAAGAUATT against CREBL1, for which the median seed-adjusted z-score was -0.348 (inactive).

For the sequence GCUAAUCAUUGAGUAUGCATT against KLHL10, the median seed-adjusted z-score was 0.0708 (inactive).

Regarding GGACGAGAAAAACUGCUCATT against CORIN, the median seed-adjusted z-score is -0.0274 (inactive).

Take GCAUAUGGUUCUGAAGAUATT against GTF2E1: the median seed-adjusted z-score is 1.76 (active).

CUGCUCACCCUUUACAUCATT against KIF12: the median seed-adjusted z-score is 0.0971 (inactive).

Consider GUGGUGGGCUUAUCCUCUATT against NRXN3, for which the median seed-adjusted z-score was 0.897 (inactive).

For the sequence UGAAAGGACUUGUCUGAAATT against CHST6, the median seed-adjusted z-score is 0.372 (inactive).

GGUAUGAGGUUGACUCAUUTT against IFNAR1: the median seed-adjusted z-score was 0.0327 (inactive).

Consider CAGUGUCCCUAUGAAGGGATT against SRMS, for which the median seed-adjusted z-score is -1.58 (active).

In the case of CAGGUUCUCUAAUUGAACATT against NFX1, the median seed-adjusted z-score was -0.256 (inactive).

Take GGUAUACACUGAAUAUCCUTT against LCP1: the median seed-adjusted z-score was -0.386 (inactive).

Turning to GGCUACAACAUGACUCGUATT against FZD10, the median seed-adjusted z-score is -0.226 (inactive).

As for CGUCGCGCCCUGUACAUAATT against GPR35, the median seed-adjusted z-score is -1.46 (active).

As for GUAUAGGGCCUGUAAGUUUTT against LANCL1, the median seed-adjusted z-score was 0 (inactive).

CGGGAACACGUUUCAGGGATT against GPR157: the median seed-adjusted z-score is 0.152 (inactive).

In the case of GGACAACAACUGAAAUGUATT against ZIM3, the median seed-adjusted z-score is -0.02 (inactive).

For the sequence GGACAGAGGGCAACUAUAATT against KCNV2, the median seed-adjusted z-score was -1.13 (active).

Take GGAACUUACGAUGCAGGAATT against GALNT13: the median seed-adjusted z-score was -0.0149 (inactive).

Consider GCUGCGUCUCCCUUCCAAATT against GP1BB, for which the median seed-adjusted z-score was -0.711 (inactive).

For the sequence GAUACACUUUGUCACCAAATT against FLT3LG, the median seed-adjusted z-score was -0.166 (inactive).

As to GCACCUAUGCAGCUCUUCATT against FBLIM1, the median seed-adjusted z-score is 0.0604 (inactive).

As to CAUCCAUUAUGACCUGCUATT against ACO2, the median seed-adjusted z-score is -1.57 (active).

Take GAAGGUUUACAAGGACUUATT against KLK7: the median seed-adjusted z-score was 0 (inactive).

AGAAGGACGUGUCCAAGGATT against FOXC2: the median seed-adjusted z-score was -0.792 (inactive).

As to CCAUCCUUAGAGUUCCUUATT against SLC23A3, the median seed-adjusted z-score is -0.254 (inactive).

In the case of AGAAGUUCAUGGUCGGAGATT against SULT1A1, the median seed-adjusted z-score was -0.26 (inactive).

In the case of GCGACUCCUAGAGAACAAATT against LSG1, the median seed-adjusted z-score was 1.31 (active).

For UCGCAAAGGUGAACACUCATT against PIN1, the median seed-adjusted z-score is 0.156 (inactive).

With GGCCCUAUGUAUAUGCUUUTT against AK3, the median seed-adjusted z-score was -0.0313 (inactive).

As to CCAAGGAGCUUACUAUGGATT against SETDB2, the median seed-adjusted z-score was 0.417 (inactive).

Take CAAUCACUCAGGAACAAAUTT against CHMP6: the median seed-adjusted z-score was -1.81 (active).

As for GUACAGCUCUUAUCGUUCATT against PPRC1, the median seed-adjusted z-score was 0 (inactive).

Regarding CAUUCAAUCCGGACCAUUUTT against CYP2J2, the median seed-adjusted z-score is 0.00659 (inactive).

GGAAGGCAGAUGUAUCUUUTT against CMPK1: the median seed-adjusted z-score is -0.363 (inactive).

As for GCACCUUCCGCGUCAUGUUTT against BTBD2, the median seed-adjusted z-score is 0.0303 (inactive).

CGAGGACACUCAAACGGAUTT against TAF7L: the median seed-adjusted z-score was -0.14 (inactive).

Regarding CUCUCUCUCGGAAUCUGAATT against POLR2L, the median seed-adjusted z-score is -1.19 (active).

As to GCUUCUCGGCUGUCCAUGATT against CLCNKB, the median seed-adjusted z-score is 0.428 (inactive).

For the sequence AGAUAUAUAAAUCAACGAATT against LSM3, the median seed-adjusted z-score is -1.36 (active).

Turning to GAGCUAUGGUUACACGGUUTT against GABRQ, the median seed-adjusted z-score is -0.54 (inactive).

In the case of GGUGUGCGGUUCAUCUUCATT against ILVBL, the median seed-adjusted z-score was 0.343 (inactive).

As to GAACAACACCAACAUAAGATT against SMOC1, the median seed-adjusted z-score was 0.0453 (inactive).

Regarding GAGUCUGCGUUAUCGACAATT against TPR, the median seed-adjusted z-score was -1.03 (active).
